DRV1 agonist – qHTS for Agonists of Human Resolvin D1 Receptor DRV1 | Probable G-protein coupled receptor 32 (Homo sapiens), O75388 | CHO-K1 GPR32 beta-arrestin PathHunter luminescence, 90 min; zero percent set by DMSO-only wells | activation, % at 76.9 µM | 48,000 compounds, 2.5% hits | AID 1346428, 2018;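 active means activation of at least 60% and not above a set upper limit, about 1 call in 100 departs from these limits; inconclusive means activation of 40% to 60%, or above that upper limit; inactive means activation under 40%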
Target sequence (O75388 whole entry, looked up): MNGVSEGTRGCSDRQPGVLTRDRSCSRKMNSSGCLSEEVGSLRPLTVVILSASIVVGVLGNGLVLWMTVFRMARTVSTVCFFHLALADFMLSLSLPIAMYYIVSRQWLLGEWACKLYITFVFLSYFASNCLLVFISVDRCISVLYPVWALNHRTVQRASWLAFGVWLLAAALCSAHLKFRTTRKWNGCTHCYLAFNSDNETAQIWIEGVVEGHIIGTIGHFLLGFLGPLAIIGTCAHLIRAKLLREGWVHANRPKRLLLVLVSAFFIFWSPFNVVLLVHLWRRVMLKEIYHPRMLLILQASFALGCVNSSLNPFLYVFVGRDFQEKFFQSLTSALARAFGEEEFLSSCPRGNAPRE
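GPR32 activation in stably transfected CHO-K1 cells, detected as beta-arrestin recruitment by enzyme-fragment complementation. Compound exposure: 90 min, 37 °C.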
HTT prom inh – Primary qHTS for Identification of Small Molecule Inhibitors of Huntingtin Promoter Activity; AID 1508623, 2021; HEK293 HTT promoter firefly luciferase reporter, 24 h; Potency, µM (top dose mostly 57.5 µM), actives largely listed as inhibitors; 48,000 compounds, 0.93% hits; further: nearly all actives have a fitted effect of over 50% in size
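HEK293 cells carrying firefly luciferase reporters were seeded at 2,500 per well in Opti-MEM and cultured for 24 h. They were then treated with compounds at up to 57.5 uM final for 24 h at 37 degrees C before Dual-Glo luminescence readout.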
HTT-AS promoter – Primary qHTS for Identification of Small Molecule Activators of Huntingtin-Antisense Promoter Activity | 48,000 compounds, 0.24% hits | HEK293 HTT-AS promoter firefly luciferase reporter, 24 h; response scale: percent change from vehicle, -100% = no light | Potency, µM (series often up to 57.5 µM), actives largely listed as activators; further: nearly all actives have a fitted effect of over 55% in size
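Firefly luciferase readout (Dual-Glo, 10 min RT) after 24 h, 37 °C compound exposure (final up to 57.5 uM) of HEK293 reporter cells cultured 24 h beforehand; PTC124 at 50 uM final as control inhibitor; activity scaled vehicle 0%, zero RLU -100%.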
A number is an active result; – = inactive; ? = inconclusive; · = not tested or not shown; ! = not active in a repeat; [ ] = remark or other dose. The list is not random: actives were taken first. Their share in the collection is about 3.7%. Unless noted, the call rests on the fitted dose curve; in most records, active means well fitted curve in the direction sought with a large enough effect; inconclusive means small, poorly fitted or top-dose-only effect, or another doubt; inactive means no such curve, though single readings can be large; an effect the other way counts as inactive or inconclusive.

SMILES	DRV1 agonist	HTT prom inh	HTT-AS promoter
O=c1[nH]c(=O)n([C@H]2CCCO2)cc1F	–	–	–
CCC(C(=O)Nc1ccc(C)c(Cl)c1)n1c(=O)c(-c2ccccc2NC(C)=O)nc2ccccc21 (stereo unspecified)	–	22µM	–
O=C(Nc1ccc(F)cc1)c1ncn(-c2ccccc2)n1	–	–	?
COCCNC(=O)Cn1nc(C)c2c(C)n(-c3ccc(C)cc3)nc2c1=O	–	–	–
CC(=O)c1ccc(N2CCN(C(=O)C3CCN(S(=O)(=O)c4ccc(Br)s4)CC3)CC2)cc1	86.5	?	–
Cc1ccccc1-c1ncnn1-c1sc2c(c1C#N)CCCCC2	106	–	–
CCOc1ccc(NC(=O)C(=O)NCc2ccco2)cc1	–	–[11.5 µM]	–
OCCC#Cc1nc(-c2ccc(F)cc2)c(-c2ccncc2)n1CCCc1ccccc1	·	–	–
COc1ccc(NS(=O)(=O)c2ccc3c(c2)CC(C)N3C(=O)C2CCC2)cc1OC (stereo unspecified)	–	1.8µM	–
COc1ccc(CCNC(=O)Cn2nc(C)c3c(C)n(-c4ccc(C)cc4)nc3c2=O)c(OC)c1	–	2.51µM	–
Cc1cc(S(=O)(=O)Nc2ccc3[nH]c(=O)sc3c2)ccc1F	–	?	–
Cc1ccc(NC(=O)C2(c3ccc4c(c3)OC(F)(F)O4)CC2)nc1-c1cccc(C(=O)O)c1	·	?	–
CCSc1nn(CC(=O)Nc2cccc(CC)c2)c(N)c1S(=O)(=O)c1ccccc1	93.6	?	–
CCc1ccccc1Nc1nc2ccccc2c2nncn12	–	–	–
Cc1cn2c(=O)cc(COC(=O)c3cccc(NC(=O)c4ccc(C(C)(C)C)cc4)c3)nc2s1	–	–	–
COc1cc(CNC(=O)CCCCC=CC(C)C)ccc1O	·	–	–
COc1ccccc1-c1cc(C(F)(F)F)nc(S(=O)(=O)CCCC(=O)Nc2cc(OC)c(OC)c(OC)c2)n1	80.5	–	–
CCCNc1nc(NCc2ccccc2OC)c2cnn(C)c2n1	?	?	–
COc1ccc(NC(=O)CSc2nc(-c3ccco3)cc(C(F)(F)F)n2)c(OC)c1	–	–	–
CC(C)(O)CC(=O)NCCn1ccc2ncnc(Nc3ccc(Oc4cccc(C(F)(F)F)c4)c(Cl)c3)c21	·	–	–
CCOC(=O)c1ccc2c(c1)N(Cc1ccc(F)cc1Cl)C(=O)c1ccccc1S2(=O)=O	–	–	–
CC(=O)c1ccc(N2CCN(C(=O)CCCn3c(=O)[nH]c4ccsc4c3=O)CC2)cc1	–	–	–
Cc1ccc(CNC(=O)C2CCN(c3nn4cc(-c5ccc(F)cc5)nc4s3)CC2)cc1	–	–	?
COc1ccc(F)c(F)c1C(=O)c1cnc(NC2CCN(S(C)(=O)=O)CC2)nc1N	·	?	–
CNC(=O)c1cccc(-c2ccc3c(N4CCOC[C@H]4C)nc(N4CCOC[C@H]4C)nc3n2)c1	·	?	–
SMILES	DRV1 agonist	HTT prom inh	HTT-AS promoter
CCOC(=O)CSc1nc2ccc(NC(=O)COc3ccccc3)cc2s1	61.1	–	–
COc1cccc(-n2c(-c3ccco3)nc3c(cnn3-c3ccc(Cl)cc3)c2=O)c1	–	?	–
CC(C)Nc1cc(C(F)(F)F)cc2nc(NC(=O)c3cccnc3)nn12	·	–	–
C[C@@H]1CC=CC=CC=CC=C[C@@H](O[C@@H]2O[C@H](C)[C@@H](O)[C@H](N)[C@H]2O)C[C@@H]2O[C@](O)(C[C@@H](O)C[C@@H]3O[C@@H]3C=CC(=O)O1)C[C@H](O)[C@@H]2C(=O)O	·	?	–
COc1ccc(S(=O)(=O)c2c(SC)nn(CC(=O)Nc3ccc(C)c(Cl)c3)c2N)cc1	85.6	?	–
CCOC(=O)CSc1nc2ccc(NC(=O)c3ccccc3F)cc2s1	106.7	–	–
C=Cc1ccc(Cn2c(C(=O)O)c(CNCc3ccc(F)cc3)c3ccc(C)cc32)cc1	90.9	?	–
COc1ccc(NC(=O)CCc2c(C)nc3cc(-c4cccc(F)c4)nn3c2C)cc1Cl	–	2.2µM	–
CC(C)c1ccc(NC(=O)c2ccc3c(c2)CCN3S(=O)(=O)c2ccccc2)cc1	–	–	–
CCc1ccccc1S(=O)(=O)Cc1ccc(C(=O)NCCc2ccc(Cl)cc2)o1	66	?	–
CCOC(=O)c1ccc(NC(=O)CC2Nc3cccc4cccc(c34)NC2=O)cc1 (stereo unspecified)	–	?	–
COc1cc(Cl)c(NS(=O)(=O)c2ccc3c(c2)CC(C)N3C(=O)C2CCC2)c(OC)c1 (stereo unspecified)	–	8.9µM	–
CC(C)CCOc1ccc(C(=O)Nc2sc3c(c2C#N)CCCCC3)cc1	?	–	–
Cc1ccc(NC(=O)CSc2nc3ccc(NC(=O)CCc4ccccc4)cc3s2)c(C)c1	–	–	–
Cc1cccc(CCNC(=O)c2c[nH]c3ccc(S(=O)(=O)Nc4ccccc4F)cc3c2=O)c1	–	22.4µM	–
COc1ccc(N2CCN(C(=O)CCc3c(C)nc4cc(-c5ccc(OC)cc5OC)nn4c3C)CC2)cc1	–	–	–
COc1cc(NC(=O)c2cc3c(=O)oc4ccc(C)cc4c3s2)cc(OC)c1OC	–	–	–
Cc1cc(C)cc(NC(=O)Cn2c(=O)n(C(C)C)c(=O)c3oc4ccccc4c32)c1	–	–	–
Cc1cccc(NS(=O)(=O)c2ccc3nc(-c4ccccc4)[nH]c3c2)c1C	86	–	–
COc1cc(OC)cc(C(=O)Nc2ccc(-c3nc4ccccc4s3)c(C)c2)c1	–	–	–
CCc1ccc(N=C2NC(=O)CC(C(=O)Nc3ccc(OC)cc3)S2)cc1 (stereo unspecified)	92	–[11.5 µM]	–[11.5 µM]
CN(C)CCOC1=Cc2ccccc2Sc2ccc(Cl)cc21	–	–	–
COc1ccc(CCn2c(=O)c3ccccc3n(CC(=O)Nc3cccc(C)c3)c2=O)cc1OC	–	–	–
COc1cccc(NC(=O)CSc2c3c(nc4ccccc24)CCCC3)c1	–	–	–
CN1C(=O)Cc2cc(S(=O)(=O)CCC(=O)Nc3ccc(Cl)c(C(F)(F)F)c3)ccc21	–	–	–
SMILES	DRV1 agonist	HTT prom inh	HTT-AS promoter
COc1ccc(S(=O)(=O)NCCc2csc(-c3ccc(F)cc3)n2)cc1F	–	–	–
Cc1cccc(-c2noc(-c3ccc(N4CCN(C)CC4)c([N+](=O)[O-])c3)n2)c1	–	1.4µM	–
CCOC(=O)c1cccc(NC(=O)CCc2c(C)nn(-c3ccc(N4CCCCC4)nn3)c2C)c1	–	·	·
Cc1ccc(NS(=O)(=O)c2ccc3c(c2)NC(=O)CCS3)cc1C	?	?	–
Cc1nc2cc(-c3cccc(F)c3)nn2c(C)c1CCC(=O)NC(C)c1ccccc1 (stereo unspecified)	–	?	–
O=C(NCc1cccc(Cl)c1)C1CCN(c2nn3cc(-c4ccc(F)cc4)nc3s2)CC1	62	–	–
Cc1cc(-n2ccnc(NCCc3ccc(S(N)(=O)=O)cc3)c2=O)ccc1Br	119.9	–	–
COc1ccc(Cn2c(NCC(C)C)nc3c2c(=O)n(C)c(=O)n3C)cc1	–	–	–
Cc1cccc(N2CCN(C(=O)C3CCN(S(=O)(=O)Cc4ccccc4)CC3)CC2)c1C	–	·	·
Cc1c(Cl)cccc1-n1nc(C)c2c(C)cc(=O)n(CC(=O)NCc3ccccc3)c21	–	–	–
CN(C)c1ccc(-c2nc3ncc(Cl)c(N4CCN(CC(=O)Nc5nccs5)CC4)c3[nH]2)cc1	·	–	–

Bioassay records: PubChem BioAssay, National Center for Advancing Translational Sciences (NCATS)
